Laboratory results taken from article PMC5540273 (PLoS ONE, 2017).

Assays:
Conditions in all cases: concentration: 1 μM,replicates: in singlicate; n = 1
CDK8 = system: CDK8
CDK9 = system: CDK9
CDKL1 = system: CDKL1
CDKL2 = system: CDKL2
CDKL3 = system: CDKL3
CDKL5 = system: CDKL5
CHEK1 = system: CHEK1
CHEK2 = system: CHEK2
CIT = system: CIT
CLK1 = system: CLK1
CLK2 = system: CLK2
CLK3 = system: CLK3
CLK4 = system: CLK4
CSF1R-autoinhibited = system: CSF1R-autoinhibited
CSF1R = system: CSF1R
CSK = system: CSK
CSNK1A1L = system: CSNK1A1L
CSNK1A1 = system: CSNK1A1
CSNK1D = system: CSNK1D
CSNK1E = system: CSNK1E
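Further: KINOMEscan kinase panel screen.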

Row | Compound | %Inh (CDK8) | %Inh (CDK9) | %Inh (CDKL1) | %Inh (CDKL2) | %Inh (CDKL3) | %Inh (CDKL5) | %Inh (CHEK1) | %Inh (CHEK2) | %Inh (CIT) | %Inh (CLK1) | %Inh (CLK2) | %Inh (CLK3) | %Inh (CLK4) | %Inh (CSF1R-autoinhibited) | %Inh (CSF1R) | %Inh (CSK) | %Inh (CSNK1A1L) | %Inh (CSNK1A1) | %Inh (CSNK1D) | %Inh (CSNK1E)
1 | Cn1ccc2ncnc(Oc3ccc(NC(=O)Nc4cncc(C(F)(F)F)c4)c(Cl)c3)c21 | 95% | 0% | 0% | 0% | 0% | 0% | 0% | 9% | 44% | 0% | 7% | 0% | 7% | 0% | 99.4% | 0% | 0% | 0% | 0% | 0%
2 | COC(=O)c1cccc(NC(=O)NC2CCN(c3ccnc(NCc4ccc(F)cc4)n3)CC2)c1 [GSK1379860] | 23% | 0% | 0% | 11% | 0% | 4% | 18% | 0% | 33% | 28% | 0% | 11% | 10% | 12% | 1% | 0% | 23% | 0% | 4% | 37%
3 | O=C(NOCC1CC1)c1cc(Br)c(F)c(F)c1Nc1ccc(I)cc1Cl | 0% | 0% | 8% | 0% | 0% | 0% | 0% | 0% | 0% | 0% | 9% | 0% | 0% | 0% | 0% | 0% | 0% | 1% | 0% | 0%
4 | O=C(NCC1CC1)c1ccc(-c2cc(C(=O)NC3CC3)ccc2F)cc1 [GW810445] | 62% | 0% | 0% | 0% | 28% | 0% | 0% | 0% | 25% | 0% | 15% | 0% | 0% | 8% | 0% | 0% | 0% | 0% | 0% | 0%
5 | OCCn1cc(-c2cnc3nnn(Cc4ccc5ncccc5c4)c3n2)cn1 | 0% | 8% | 0% | 0% | 10% | 0% | 0% | 6% | 0% | 16% | 0% | 0% | 0% | 25% | 0% | 33% | 0% | 15% | 0% | 0%
6 | FC(F)(F)c1cc(Br)cc(Nc2nccc(-c3cnn4ncccc34)n2)c1 [GW810578] | 2% | 97.8% | 47% | 96.2% | 97.4% | 95.3% | 0% | 17% | 6% | 99.2% | 95.6% | 79% | 85% | 0% | 61% | 17% | 68% | 58% | 91.9% | 75%
7 | Cc1ccc2c(-c3ccnc(Nc4ccc(C(F)(F)F)cc4)n3)cnn2n1 [GW819776] | 36% | 23% | 39% | 69% | 77% | 61% | 0% | 0% | 19% | 83% | 72% | 31% | 67% | 0% | 11% | 0% | 0% | 7% | 31% | 19%
8 | Nc1nccc(-c2ccc3c(N)n[nH]c3c2)n1 [GSK1034945] | 13% | 2% | 10% | 18% | 30% | 0% | 0% | 58% | 54% | 98% | 88% | 44% | 95.3% | 0% | 0% | 0% | 5% | 0% | 17% | 29%
9 | CC(=O)c1c(-c2ccncc2)[nH]c(-c2ccncc2)c1C [GW493036] | 0% | 87% | 0% | 43% | 16% | 35% | 83% | 0% | 100% | 99.8% | 82% | 65% | 96.1% | 19% | 12% | 8% | 79% | 93.4% | 93.7% | 90%
10 | CCOC(=O)N1CCC(n2cnc(-c3ccc(F)cc3)c2-c2ccnc(N)n2)CC1 [SB-219952] | 22% | 0% | 7% | 0% | 30% | 13% | 0% | 2% | 41% | 0% | 0% | 2% | 2% | 22% | 70% | 11% | 74% | 97.8% | 94.8% | 99.7%
